BJeLR viability: BJeLR cell viability loss | AID 1554 | inhibition, % (concentration not given with the values) | 300,000 compounds, 0.17% hits | BJeLR (HRASV12) viability, CellTiter-Glo ATP luminescence, 48 h; in the data active means inhibition above about 50%
Vc quorum ag: induces V. cholerae light production without autoinducers. 350,000 compounds, 0.16% hits. activation, % at 18.7 µM. V. cholerae BH1578 lux reporter, luminescence, 6 h. AID 588436; in the data active means activation mostly above about 9.7%, no sharp cut-off
PfHsp40 rescue: restores yeast growth despite PfHsp40 toxicity | 340,000 compounds, 0.68% hits | AID 504582 | S. cerevisiae expressing PfHsp40, growth rescue, ATP luminescence | growth rescue, % at 12.5 µM; in the data active means growth rescue above about 28%, passing the limit was not always enough;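 further: yeast W303a lacking pdr1 and pdr3 grown in galactose medium; growth measured after three days at 30 °C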
SARS 3CLpro inh: SARS-CoV 3CLpro protease inhibition; P0C6X7; recombinant SARS-CoV 3CLpro, quenched FRET peptide cleavage; inhibition, % at 6 µM; 290,000 compounds, 0.14% hits; AID 1706; in the data active means inhibition above about 12%
MazF activator: MazEF (E. coli) toxin RNase activation. 350,000 compounds, 0.32% hits. P0AE70. FAM/BHQ RNA-DNA oligo cleavage fluorescence, 5 h. AID 504720. activation, % at 20 µM; in the data active means activation above about 50%
Target sequence (P0AE70 whole entry, looked up): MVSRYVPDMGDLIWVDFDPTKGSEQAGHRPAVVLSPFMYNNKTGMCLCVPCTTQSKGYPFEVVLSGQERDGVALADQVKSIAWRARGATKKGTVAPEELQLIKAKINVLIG
VHR inh abs: inhibitors of human VHR1 phosphatase (DUSP3) | P51452 | recombinant VHR phosphatase, pNPP absorbance | inhibition, % at 13.3 µM | 290,000 compounds, 0.52% hits | AID 1654; in the data active means inhibition above about 50%
Target sequence (P51452 whole entry, looked up): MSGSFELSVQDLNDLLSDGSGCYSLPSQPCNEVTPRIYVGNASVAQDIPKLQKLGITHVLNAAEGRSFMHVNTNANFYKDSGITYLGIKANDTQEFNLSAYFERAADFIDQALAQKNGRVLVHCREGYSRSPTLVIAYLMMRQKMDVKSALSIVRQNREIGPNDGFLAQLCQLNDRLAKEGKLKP
Active calls of the source: *; i = inactive; . = no result shown; + = active, no number. Sampled rows, rich in hits. Any-hit rate of the full collection: about 1.7%.

SMILES	BJeLR viability	Vc quorum ag	PfHsp40 rescue	SARS 3CLpro inh	MazF activator	VHR inh abs
CC(C)NC(=O)c1cc2c(=O)n3ccccc3nc2s1	-11	2	0	-2	-4	20
COc1cc(SC#N)ccc1N=Cc1c(C)[nH]n(-c2cccc3ccccc23)c1=O	2	.	.	3	5	3
O=C(COc1ccc(Cl)cc1)Nc1ccc(C(=O)NCc2cccnc2)cc1	87*	0	-1	0	-1	21
CCc1nnc(NC(=O)CSc2nc3cc4c(cc3cc2CC)OCCO4)s1	-13	4	1	-9	82*	-9
O=C(Nc1ccccc1F)c1ccc2sc([C@H]3C[C@H](O)[C@@H](CO)O3)nc2c1	.	i	.	.	.	.
CN1CCN(C(=O)CCCN2C(=O)/C(=C/c3cccc(Br)c3)SC2=S)CC1	90*	0	-1	1	-34	11
CSc1ncccc1C(=O)N1CCN(S(=O)(=O)c2ccccc2)CC1	8	0	0	1	3	58*
CCn1c(/C=C/c2ccc(O)c(O)c2)nc2ccccc2c1=O	-9	0	1	3	121*	8
C=CCN1CCN(C(=O)c2ccc(-c3ccccc3)cc2)CC1	2	i	0	1	2	8
N=c1c2c(ncn1CCCO)Oc1cc(O)ccc1C2c1ccccc1 (configuration not stated)	-13	0	-1	2	64*	12
Cc1cccc(-n2c(C)cc(C=C3C(=O)c4ccccc4C3=O)c2C)c1	-5	0	1	4	597*	17
CC(C)Cn1c(N)c(C(=O)COC(=O)C2Cc3ccccc3CN2S(C)(=O)=O)c(=O)n(C)c1=O (configuration not stated)	.	5	50*	.	-9	.
O=C(O)c1ccc(N/N=C/C2=Cc3ccccc3OC2)cc1	12	i	179*	4	1	4
CCN(CC)c1ccc(/C=N/Nc2nc3ccccc3[nH]2)c(O)c1	60*	.	158*	1	27	10
COc1ccc(-c2[nH]ncc2N=Nc2ccccc2)cc1	-3	i	50*	5	9	21
CCN(CC)c1ccc(-c2c(C#N)c(N)nc(OC)c2C#N)cc1	-4	i	0	3	75*	10
Cc1ccc(-c2nn(C)c(=O)c3ccccc23)cc1CO	-7	17*	0	6	-1	12
CCOc1ccc(NC(=O)CCNS(=O)(=O)c2ccc3c(c2)CC(C)N3C(C)=O)cc1 (configuration not stated)	10	i	0	-2	9	-2
Cc1oc(C)c2c(=O)ccc3c(c12)OC(N)=C(C#N)C3c1ccccc1 (configuration not stated)	0	0	2	2	106*	-2
NC(=O)c1oc2ccccc2c1NC(=O)c1ccc([N+](=O)[O-])o1	-8	7	1	0	14	17
C=C1C(=O)C=C2CN(C(=O)c3ccccc3)[C@@](Cc3ccc(F)cc3)(C(=O)OC)[C@@H]12	107*	i	0	5	8	12
CC(C)(C)c1ccc(C(=O)c2c[nH]c(C(=O)NCc3cccnc3)c2)cc1	4	0	0	-5	8	4
CNc1ccc(/C=C(\C#N)C(=O)Nc2ccccn2)cc1[N+](=O)[O-]	-14	-6	-1	-8	141*	12
Cn1c(=O)oc2cc(S(=O)(=O)Nc3ccccc3O)ccc21	9	0	0	-1	-16	20
O=C(Cn1ncc2c([nH]c3ccccc32)c1=O)N1CCN(c2ccc(F)cc2)CC1	7	0	-1	-4	3	51*
SMILES	BJeLR viability	Vc quorum ag	PfHsp40 rescue	SARS 3CLpro inh	MazF activator	VHR inh abs
Cc1ccsc1CNCc1cc(Cl)ccc1O	.	-1	2	.	1	.
CCCCn1c(O)c(/C=C2\C=Nc3ccccc32)c(=O)[nH]c1=O	-10	i	-1	0	255*	27
COc1ccccc1/C=C/CN1CCC(Oc2ccc(C(=O)N3CCCC3)cc2)CC1	-3	0	-1	-5	0	53*
COc1ccc(C)c2sc(N(CCCN(C)C)C(=O)c3ccc(S(=O)(=O)N4CCc5ccccc5C4)cc3)nc12	81*	i	-3	.	-37	.
Cc1ccc(OCC(=O)Nc2nc(-c3ccccn3)cs2)c(C)c1	-3	-6	54*	.	8	.
OCCNc1nc(Nc2ccccc2)nc2ccccc12	1	17*	1	0	3	-5
CCN(CC)C(=O)C1=C(C)N(CCCN2CCCC2=O)C(=O)C(CC(=O)NCCCN(C)C)C1 (configuration not stated)	.	i	.	.	4	.
COc1ccc(C(=O)CC(=O)c2ccc(C(C)(C)C)cc2)cc1	.	-1	0	.	-4	.
O=C(NC(=O)c1ccc(F)cc1)Nc1nc(-c2cccs2)cc(C(F)(F)F)n1	7	0	-1	0	94*	-11
Nc1nc(-c2ccccc2)nc2nonc12	.	0	.	.	0	.
Cc1ccc(/C=C/C(=O)OCC(=O)NCc2ccccc2)o1	.	-1	1	.	3	.
CCOc1c(Br)cc(C(N)=O)cc1OC	3	0	0	3	6	0
OC(COc1ccc(Cl)cc1Cl)Cn1ccnc1 (configuration not stated)	-3	i	-1	-1	2	2
O=C(c1ccco1)N1CCN(C(=O)C2CC(c3ccc(Cl)cc3)=NO2)CC1 (configuration not stated)	-4	i	-1	0	1	59*
N/C(=N\OC(=O)c1csnn1)c1ccc(C(F)(F)F)cc1	-1	i	0	2	9	-23
O=C(Cn1cc(F)c(=O)[nH]c1=O)c1ccco1	.	0	.	.	6	.
CC1CC(=O)Nc2ccccc2N1C(=O)CSc1nnnn1C (configuration not stated)	.	i	-2	.	2	.
Cn1c(CO)cnc1S(=O)(=O)Cc1c(Cl)cccc1Cl	-2	0	0	-4	2	24
CCCN(CC(=O)Nc1ccccc1C)C(=O)C1CCN(S(=O)(=O)c2ccc(C)c(C)c2)CC1	.	0	.	.	5	.
CS(=O)(=O)N(CC(=O)Nc1cccc([N+](=O)[O-])c1)c1cccc(F)c1	1	-1	-2	3	9	25
O=c1c2ccccc2nc(COc2ccccc2)n1/N=C/c1ccc(O)cc1O	3	i	52*	0	-1	17
Cc1nc2ccccn2c1-c1csc(Nc2cccc(O)c2)n1	55*	0	1	0	11	26

Source: PubChem
